Results on 119 molecules are retold here after PubChem BioAssay AID618 (Sanford-Burnham Center for Chemical Genomics, 2007).

The campaign covered roughly 87,000 compounds. About 540 (0.62%) were called active. Where a call stands in place of a potency, no number is given. How the calls were made is not given here. This excerpt belongs to a sample that is enriched for actives. Potency and affinity values are given separately.

This experiment in a line: inhibitors of MT1-MMP promoter transcription, cell-based, luciferase reporter, luminescence (AID 618).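 Further: actives suppress MT1-MMP promoter-driven transcription so potencies describe inhibitors.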 Particulars: MT1-MMP promoter luciferase reporter cells. A general note: A reporter such as luciferase makes a cellular process visible.
For `Cn1c(/C=C/c2ccc([N+](=O)[O-])o2)nc2ccccc2c1=O`, the molecule was classed as active.
The value for `Cc1ccc(-c2cc(C(=O)N3CCCC3)no2)cc1` was “active”; that for `CN1/C(=C/C=N/n2cnnc2)C(C)(C)c2ccccc21` was “inactive”.
Regarding `O=C(c1ccc2snnc2c1)N1CCOCC1`, the result was inactive.
To `COc1ccccc1NC(=O)CN1C(=O)NC(C)(C)C1=O` belongs “inactive”; to `CCOc1ccccc1C1CC(=O)Nc2cc3c(cc21)OCO3` (centres undefined), “active”; to `O=C(Nc1ccccc1C(=O)NCCCn1ccnc1)c1ccc(Cl)cc1Cl`, “inactive”.
To `COc1ccc(S(=O)(=O)n2c(CCN3CCOCC3)nc3ccccc32)cc1` belongs “inactive”; to `Nc1sc2c(c1C(=O)NC1CCS(=O)(=O)C1)CCCC2` (centres undefined), “inactive”.
The value for `O=S(=O)(c1ccc(Br)cc1)N1CCCN(Cc2ccccc2F)CC1` was “inactive”; that for `COc1ccc(Nc2cc(C)nc3nc(C)nn23)cc1Cl` was “inactive”; that for `O=S(=O)(Nc1cccc2ncccc12)c1cccs1` was “active”.
With `Cc1cc(NCCCn2ccnc2)n2ncc(-c3ccccc3)c2n1`, the outcome was active.
The value for `Cc1ccc(OCC(=O)Nc2cccc(O)c2)cc1C` was “inactive”; that for `CCOc1ccccc1Nc1nc(N)nc(CN(C)C2CCCCC2)n1` was “inactive”.
With `CCc1ccc2oc(-c3ccc(N)cc3)nc2c1`, the molecule was called active.
As to `CCOC(=O)Nc1sc(C(=O)N(CC)CC)c(C)c1C(=O)OCC`, the outcome was inactive.
The value for `CC1(CCc2ccccc2)NC(=O)N(Cc2nnc(-c3ccccc3Br)o2)C1=O` (centres undefined) was “inactive”; that for `Cc1cc(N)n(-c2nc(-c3cccnc3)nc3ccccc23)n1` was “inactive”.
Consider `COc1ccc(-c2noc(-c3ccccc3-c3ccccc3)n2)cc1`, for which the call was inactive.
In the case of `Cc1nc2sc(C(c3cccs3)N3CCN(c4cccc(Cl)c4)CC3)c(O)n2n1` (centres undefined), the call was inactive.
The value for `O=C1CCCC2=C1C(Cc1ccccc1)C1=C(CCCC1=O)O2` was “inactive”; that for `CCOCc1nnc(NC(=O)CCc2ccccc2)s1` was “inactive”.
To `CC[C@H]1CN2CCc3cc(OC)c(OC)cc3[C@@H]2C[C@@H]1C[C@H]1NCCc2cc(OC)c(OC)cc21` belongs “active”.
To `Nn1c(COc2ccccc2)nnc1SCc1cc(=O)[nH]c2ccccc12` belongs “inactive”; to `COc1cc(C(=O)Nc2nc3ccccc3[nH]2)cc(OC)c1OC`, “inactive”.
Turning to `COc1ccc(OC)c(Nc2cc(C)nc3ccccc23)c1`, the outcome was inactive.
To `CCC(C)NCC(=O)Nc1ccc(-c2nc3cc(NC(=O)CNC(C)CC)ccc3o2)cc1` (centres undefined) belongs “inactive”; to `CCCn1c(=S)[nH]c2cc(OC)c(OC)cc2c1=O`, “inactive”.
To `CCCCn1c(C(C)NC(=O)c2cccs2)nc2ccccc21` (centres undefined) belongs “inactive”; to `COc1ccc(S(=O)(=O)N2CCN(c3ncnc4c(-c5ccccc5)nsc34)CC2)cc1`, “inactive”; to `c1ccc2c(c1)CCN(c1nc3cc4c(cc3s1)OCCO4)C2`, “active”.
Turning to `COc1ccccc1-c1cc(C(F)(F)F)nc(S(=O)(=O)CCCC(=O)N2CCCCC2C)n1` (centres undefined), the molecule was called inactive.
The value for `COc1ccc(OC)c(C2=Nn3c(nnc3-c3cc(OC)c(OC)c(OC)c3)SC2)c1` was “inactive”; that for `COc1ccc(OC)c(NC(=O)c2ccc(NS(=O)(=O)c3c(C)noc3C)cc2)c1` was “inactive”; that for `Cc1noc(C)c1CSc1nnc2scc(-c3ccc(Cl)cc3)n12` was “inactive”.
The value for `Cc1ccc(C(=O)Nc2ccccc2OC(F)F)cc1` was “inactive”; that for `Cc1ccc(NC(=O)c2ccccc2)s1` was “active”.
To `COc1ccc(OCCSc2ncn[nH]2)cc1` belongs “inactive”.
As to `Cc1cc2ccccc2c(=O)n1CC(=O)Nc1ccc2c(c1)OCCO2`, the result was inactive.
On to `O=C(Nc1ccc(N2CCCCC2)c(C(=O)O)c1)c1ccco1`, for which the molecule was classed as inactive.
The value for `Nc1ccc2oc(-c3cccc(Br)c3)nc2c1` was “inactive”; that for `O=C(COc1ccc(Cl)cc1)NCc1nnc(SCC(=O)NCc2ccc3c(c2)OCO3)o1` was “inactive”; that for `COc1cc(C2C(C#N)=C(N)Oc3cc(C)oc(=O)c32)cc2c1OCO2` (centres undefined) was “inactive”.
Turning to `Cn1c(=O)c2c(nc(CN3CCN(c4ccccc4)CC3)n2CCCc2ccccc2)n(C)c1=O`, the result was inactive.
To `COc1cc(C2C(C#N)=C(N)Oc3cc(N(C)C)ccc32)cc2c1OCO2` (centres undefined) belongs “active”; to `CCCCCCc1ccc(-c2ncc(N)cn2)cc1`, “active”.
The value for `O=C1c2ccccc2C(=O)c2c1oc(C(F)(F)F)c2C(=O)c1ccccc1` was “inactive”; that for `O=c1c2ccccc2cnn1-c1ccc(Br)cc1` was “inactive”.
`C=CCc1c(C)c(C#N)c2nc3ccccc3n2c1N1CCN(C)CC1`: the molecule was classed as inactive.
`CCCNC(=O)c1oc2ccc3c(c2c1C)C(=O)CC(C)(C)O3`: the call was inactive.
For `COc1ccc(C2NC3=C(CCC3)C3(C#N)C(OC)(OC)N=C(N)C23C#N)cc1` (centres undefined), the molecule was called inactive.
The value for `CCCCCn1c(=O)[nH]c2cc(C(=O)N3CCN(CC)CC3)ccc2c1=O` was “inactive”; that for `Cc1ccc(C(=O)Nc2cccc(C(=O)N3CCN(C)CC3)c2)cc1` was “inactive”; that for `Cc1ccc(-c2nc(N/N=C/c3cccnc3)c3ccccc3n2)cc1` was “inactive”.
With `CCc1ccc2oc(-c3cc(N)ccc3Cl)nc2c1`, the molecule was called inactive.
The value for `COc1ccc(NS(=O)(=O)c2cc(C(=O)O)ccc2C)cc1` was “inactive”; that for `N#C/C(=C\c1ccc[nH]1)Sc1nc2ccccc2s1` was “inactive”; that for `O=C(c1cc(-c2cccc(O)c2)on1)N1CCOCC1` was “inactive”.
The value for `O=C1/C(=C\c2ccc3ccccc3c2)CCCc2ccccc21` was “inactive”; that for `CCOC(=O)N1CCN(C(=O)c2ccc3c(c2)sc2nc(-c4ccccc4)cn23)CC1` was “inactive”; that for `COc1cc(NS(=O)(=O)c2ccc3c(c2)n(C)c(=O)n3C)cc(OC)c1` was “inactive”.
For `Cn1cccc1C(=O)NC(=O)COC(=O)CC12CC3CC(CC(C3)C1)C2`, the outcome was inactive.
To `CCC1(C)Cc2c(sc3nn[nH]c(=O)c23)CO1` (centres undefined) belongs “inactive”.
To `COc1ccccc1NC(=O)C1C2CCCCC21` (centres undefined) belongs “inactive”; to `N#Cc1ccc(C23CC4(C2)[C@H](CN(Cc2ccc(C(F)(F)F)cc2)[C@@H]4c2ccccc2)C3c2ccc(C(F)(F)F)cc2)cc1` (some centres undefined), “inactive”; to `Cc1cc2nc(-c3ccc(NC(=O)C(C)C)cc3)oc2cc1C`, “inactive”.
With `O=C(OC1CCOC1=O)c1ccc(-c2nc3ccccc3s2)s1` (centres undefined), the outcome was inactive.
Turning to `O=C(Nc1cnc2ccccc2c1)c1cccnc1`, the molecule was called inactive.
The value for `Cc1ccc2oc(-c3ccco3)nc2c1` was “inactive”; that for `Cc1ccc(C(=O)n2cnnc2N)cc1` was “inactive”; that for `CN(C)S(=O)(=O)N1CCN(C(=O)N2CCOCC2)CC1` was “inactive”.
The value for `O=C(CCC(=O)c1cccs1)NC(c1ccccc1)c1ccccc1` was “inactive”; that for `c1coc(-c2nnc(NC3=NCCC3)o2)c1` was “inactive”.
Take `CCC(SCC(=O)OC)C(=O)Nc1nnc(C(C)C)s1` (centres undefined): the result was inactive.
The value for `COc1ccc2cc(C#N)c(SCC(=O)N3CCCC3)nc2c1` was “inactive”; that for `CCOC(=O)/C(=C/Nc1ccccc1)[N+](=O)[O-]` was “inactive”; that for `CCOc1ccccc1N(C(=O)CNS(=O)(=O)c1ccccc1)C(CC)C(=O)NCc1ccco1` (centres undefined) was “inactive”.
To `CCOC(=O)N1CCN(C(=O)CN(C2CCCCC2)S(=O)(=O)c2ccc(Cl)cc2)CC1` belongs “inactive”.
With `COc1ccc(OC)c2sc(NC(=O)c3ccc(Br)s3)nc12`, the molecule was called inactive.
With `CNS(=O)(=O)c1ccc(Oc2ccc(S(=O)(=O)NC)cc2)cc1`, the result was inactive.
`CCOC(=O)C1C(=O)NC(N2CCN(Cc3ccccc3)CC2)=NC1c1ccccc1` (centres undefined): the molecule was classed as inactive.
The value for `O=C(NCC1CCCCC1)C1CCN(C(=O)NC2CCCCC2)CC1` was “inactive”.
On to `O=C(NCc1cccs1)c1cc(-c2cccc(Cl)c2)on1`, for which the molecule was classed as inactive.
To `CCN(CC)CC(=O)c1c[nH]c2ccccc12` belongs “inactive”.
For the molecule `CC(C)Cc1ccc(S(=O)(=O)N2CCOCC2)cc1`, the call was inactive.
For the molecule `NCCCCCc1nnc(SCc2cccc(Cl)c2)o1`, the call was inactive.
The value for `O=C(N1CCN(c2ccccn2)CC1)N1c2ccccc2Sc2ccccc21` was “active”.
For the molecule `COC(=O)C(C)Oc1ccc(=O)[nH]n1` (centres undefined), the molecule was classed as inactive.
The value for `O=C(O)c1c2c(nc3ccc(F)cc13)CCC2` was “inactive”; that for `O=S(=O)(c1ccc(Oc2ccc(S(=O)(=O)N3CCOCC3)cc2)cc1)N1CCOCC1` was “inactive”; that for `Cc1cc(=O)n2nc(N3CCC(C(=O)NCc4cccnc4)CC3)sc2n1` was “inactive”.
Turning to `CCOCCn1c(CN2CCN(CC)CC2)nc2c1c(=O)n(C)c(=O)n2C`, the molecule was classed as inactive.
To `N#Cc1cc(N)c(Nc2ccccc2)cc1C#N` belongs “inactive”.
The value for `Nc1ccc2nn(-c3cccc4ccccc34)nc2c1` was “inactive”; that for `CCOC(=O)c1sc(Nc2ccc(C)cc2C)nc1C` was “inactive”; that for `CC(C)(C)C(=O)Nc1ccc2oc(-c3cc(F)c(F)cc3Cl)nc2c1` was “inactive”.
For the molecule `Cc1cccc(C)c1Nc1nc2ccccc2o1`, the molecule was classed as inactive.
The value for `CCn1c(SCC(=O)NCC(=O)Nc2ccc(F)cc2)nnc1-c1cccs1` was “inactive”; that for `Cc1noc(C)c1CSc1nnc2n(-c3ccccc3)c(=O)c3ccccc3n12` was “inactive”; that for `COc1ccc(CSc2nnc(C)n2N)cc1` was “inactive”.
The value for `COc1ccc(NC(=S)N/C(=N/CS(=O)(=O)c2ccccc2)c2ccccc2)cc1` was “inactive”; that for `CC(=O)Nc1sc2c(c1C(N)=O)CCC2` was “inactive”.
The value for `C=C(C)c1cccc(C(C)(C)NC(=O)N2CCN(CC(N)=O)CC2)c1` was “inactive”; that for `CN(C)CCNS(=O)(=O)c1ccc(Cl)cc1` was “inactive”; that for `Cc1ccc(NC(=O)c2ccc(N3C(=O)C4CC=C(Cl)CC4C3=O)cc2)cc1` (centres undefined) was “inactive”.
On to `c1ccc2c(c1)CCN(c1nc3cc4c(cc3s1)OCO4)C2`, for which the call was inactive.
The value for `CCC(OC(=O)c1cc2sccc2n1C)C(=O)NCC1CCCO1` (centres undefined) was “inactive”; that for `CCN(CC)S(=O)(=O)c1ccc(NC(=O)CN(c2ccc(OC)cc2OC)S(C)(=O)=O)cc1` was “inactive”.
As to `O=C(O)c1ccccc1NC(=O)C1CCCO1` (centres undefined), the result was inactive.
On to `Cc1nnc(SCCn2c(N3CCN(C)CC3)nc3c2c(=O)n(C)c(=O)n3C)s1`, for which the molecule was classed as inactive.
The value for `CCCC1=NCCn2cccc21` was “inactive”; that for `O=C1c2ccccc2C(=O)C1c1ccc2ccccc2n1` was “active”; that for `Cc1cc(C(=O)CN2C(=O)c3ccccc3S2(=O)=O)c(C)n1-c1ccccc1` was “active”.
As to `Brc1ccc(-c2ncc(-c3ccccc3)cn2)cc1`, the call was inactive.
For `COc1ccc(-c2nnc(-c3ccc(N)cc3)o2)cc1`, the molecule was called inactive.
Take `O=C(CCCOc1ccccc1)N1CCN(c2ccccc2)CC1`: the outcome was inactive.
The value for `O=C1C2CC=C(Cl)CC2C(=O)N1CCc1ccccc1` (centres undefined) was “inactive”; that for `c1ccc2[nH]c(-c3ccnc4ccccc34)nc2c1` was “inactive”.
